The entries come from a sample that favours hits as a whole.
RXFP1 agonist: RXFP1 (human) receptor agonism | actives 0.3% (n = 370,000) | Potency, µM (top dose mostly 57.5 µM), inactives show at the top dose activation, hits mostly activators | HEK293T-RXFP1 cAMP TR-FRET, 30 min; response scale: percent of porcine relaxin response, buffer zero | AID 2676 | Q9HBX9; also: potency is read from the fitted curve at half-maximal effect; % is scaled to controls: 0 for no effect and ±100 for the full control effect; nearly all actives have a fitted effect of over 60% in size
Target sequence (Q9HBX9 whole entry, looked up): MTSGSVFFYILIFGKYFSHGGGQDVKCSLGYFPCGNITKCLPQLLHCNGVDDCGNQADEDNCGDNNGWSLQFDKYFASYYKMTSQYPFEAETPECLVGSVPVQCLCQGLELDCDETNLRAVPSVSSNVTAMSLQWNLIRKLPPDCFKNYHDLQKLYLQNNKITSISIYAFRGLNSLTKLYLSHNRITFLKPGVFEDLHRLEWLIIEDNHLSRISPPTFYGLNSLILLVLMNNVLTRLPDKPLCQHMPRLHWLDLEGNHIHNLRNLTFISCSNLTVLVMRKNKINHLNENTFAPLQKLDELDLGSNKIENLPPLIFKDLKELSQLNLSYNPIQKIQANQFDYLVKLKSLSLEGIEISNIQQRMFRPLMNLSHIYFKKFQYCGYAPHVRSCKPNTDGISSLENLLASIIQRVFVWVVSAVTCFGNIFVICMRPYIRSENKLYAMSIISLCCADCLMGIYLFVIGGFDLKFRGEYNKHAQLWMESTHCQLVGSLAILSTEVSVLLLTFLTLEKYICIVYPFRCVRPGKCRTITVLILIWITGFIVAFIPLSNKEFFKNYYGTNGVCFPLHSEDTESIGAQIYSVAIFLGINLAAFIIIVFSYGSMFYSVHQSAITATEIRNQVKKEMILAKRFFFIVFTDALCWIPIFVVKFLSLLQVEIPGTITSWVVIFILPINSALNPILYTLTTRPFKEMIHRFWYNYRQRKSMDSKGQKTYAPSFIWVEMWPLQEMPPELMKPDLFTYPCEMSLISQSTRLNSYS
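HEK293T cells stably expressing RXFP1 were pretreated with the PDE4 inhibitor Ro 20174, exposed to compounds for 30 min at 37C, lysed, and cAMP was read by TR-FRET. Data normalized to buffer (basal) and 29 nM porcine relaxin (100%).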
PTHR1 ag: agonists of human PTHR1 parathyroid hormone receptor; Q03431; HEK293 GP2 PTHR1 cells, GloSensor cAMP luminescence, 1 h; Potency, µM (highest dose often 115 µM), for inactives: top-dose activation, most hits filed as activators; actives 0.075% (n = 410,000); AID 743266; also: potency is read from the fitted curve at half-maximal effect; nearly all actives have a fitted effect of over 55% in size
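HEK-293-derived GP2 cells expressing PTHR1 and a GloSensor cAMP reporter, 3,000/well, plated overnight, given luciferin plus IBMX (each 0.5 mM as added) for 1 h at 37 °C, then compound for 1 h at 37 °C. Luminescence was read after 15 min at room temperature.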
RXFP1 antagonist: antagonists of human relaxin receptor RXFP1; activity change, negative = inhibition, % at 57.5 µM; HEK293-RXFP1, relaxin-stimulated cAMP HTRF, 30 min; stronger effect = lower value; AID 1259400; Q9HBX9; actives 0.59% (n = 350,000);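 active = activity change of -60% or lower, but not beyond a set lower limit; inconclusive = change between -60% and -40%, or beyond the set limit; inactive = change above -40%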; also: % is scaled to controls: 0 for no effect and ±100 for the full control effect
NPSR antagonist: antagonists of human neuropeptide S receptor cAMP signaling | Q6W5P4 | CHO-NPSR cells, cAMP TR-FRET, antagonist mode | Potency, µM (titrated, usually from 38.3 µM), for inactives: top-dose activity change, negative = inhibition, most hits filed as inhibitors | actives 1% (n = 220,000) | AID 1461; also: potency is read from the fitted curve at half-maximal effect; % is scaled to controls: 0 for no effect and ±100 for the full control effect; nearly all actives have a fitted effect of over 50% in size
GLP1R cytotox: cytotoxicity in counter-screen for GLP-1R inverse agonists; HEK293 cAMP-luciferase reporter cells, luminescence, 24 h; Potency, µM (highest dose often 38.3 µM), for inactives: at the highest dose activity change, negative = inhibition, usual class: inhibitors; actives 0.13% (n = 410,000); AID 624418;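 also: loss of luciferase light is scored as toxicity; potency is read from the fitted curve at half-maximal effect; % is scaled to controls: 0 for no effect and ±100 for the full control effect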
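Quantitative HTS format, 1536 wells, 200 cells/uL seeded. Compounds: 23 nL, 24 h, 37 °C. Detection: luciferase reagent, luminescence at 12 min RT; decreased signal taken as cytotoxic.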
TSHR antag: blocks TSH signaling through the human TSH receptor; actives 0.2% (n = 330,000); P16473; activity change, negative = inhibition, % at 11.5 µM; TSHR-expressing cells, TSH-stimulated cAMP HTRF, 2 h; stronger effect = lower value;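 active = activity change below a set negative limit, meaning inhibition stronger than a set level, cut at about -70% in these data; inconclusive = activity change between two set negative limits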; also: % is scaled to controls: 0 for no effect and ±100 for the full control effect
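TSHR-expressing cells were treated with compounds, then stimulated with TSH at EC80 (4nM final) for 2 hours at 37 deg C. Cellular cAMP was measured by HTRF competition between lysate cAMP and cAMP-d2 for a cryptate-labelled anti-cAMP antibody.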
Numbers without * were called inactive; [ ] = dose if it differs, or a comment. Unless noted, calls follow the shape of the dose curve; as a rule, active = well fitted curve in the direction sought with a large enough effect; inconclusive = small, poorly fitted or top-dose-only effect, or another doubt; inactive = no such curve, though single readings can be large; an effect the other way counts as inactive or inconclusive.

Screening Oc1ccc(-c2csc(Nc3ncccn3)n2)c(O)c1 returned RXFP1 agonist 0%, PTHR1 ag -31%, RXFP1 antagonist -4, NPSR antagonist -2%, GLP1R cytotox -12% and TSHR antag 5.
For O=[N+]([O-])c1ccc(NC(=S)NCCc2ccccc2)cc1 the results were RXFP1 agonist 0%, PTHR1 ag -33%, RXFP1 antagonist -30, NPSR antagonist -10%, GLP1R cytotox inconclusive and TSHR antag inconclusive.
For O=[N+]([O-])c1ccc(NN=Cc2cc(Br)ccc2O)nc1 the results were PTHR1 ag -23%, RXFP1 antagonist -74* and GLP1R cytotox inconclusive.
`Cc1ccc(-c2nc(C(=O)NC3CCCCCC3)no2)cc1` gave PTHR1 ag -39%, RXFP1 antagonist -61* and GLP1R cytotox 3%.
Screening CC(C)(C)c1ccc(C(=O)CCCCl)cc1 returned RXFP1 antagonist -7.
For O=c1c2sccc2nc(SCc2cc(=O)n3cc(Br)ccc3n2)n1Cc1ccccn1 the results were RXFP1 agonist 25µM*, PTHR1 ag -18%, RXFP1 antagonist 12, NPSR antagonist -20%, GLP1R cytotox 1% and TSHR antag -2.
CC1=NNC(=O)/C1=C\c1cn(-c2ccccc2)nc1-c1ccc(Cl)cc1 was read as RXFP1 agonist 2%, PTHR1 ag -32%, RXFP1 antagonist inconclusive, NPSR antagonist 2.5µM*, GLP1R cytotox -20% and TSHR antag -13.
For COc1ccccc1/C(C)=N/NC(=S)NCc1ccccc1 the results were RXFP1 agonist 1%, PTHR1 ag inactive, RXFP1 antagonist -10, NPSR antagonist inconclusive, GLP1R cytotox 5µM* and TSHR antag -5.
For CC(C)NC(=O)/C(C#N)=C/c1cccc(NC(=O)c2ccccc2Cl)c1 the results were RXFP1 agonist 3%, PTHR1 ag -40%, RXFP1 antagonist -63*, NPSR antagonist -2%, GLP1R cytotox 9%[1.53 µM] and TSHR antag 3.
For O=c1[nH]cnc2c1c(-c1ccccc1)cn2-c1ccccc1 the results were RXFP1 agonist 0%, PTHR1 ag -18%, RXFP1 antagonist -75*, GLP1R cytotox -2% and TSHR antag 5.
C#CC(C)(CC)OC(=O)c1ccccc1C(=O)O (stereo not drawn) was read as RXFP1 antagonist 8.
`S=C(N/N=C/c1ccccc1Cl)Nc1ccccc1` gave RXFP1 agonist 1%, PTHR1 ag inactive, RXFP1 antagonist 12, NPSR antagonist inconclusive, GLP1R cytotox 4µM* and TSHR antag 41.
Screening CC(C)(C)c1cc(-c2csc(Nc3ccccc3)[n+]2Cc2ccc(C(=O)O)cc2)cc(C(C)(C)C)c1O returned RXFP1 agonist 2%, PTHR1 ag -27%, RXFP1 antagonist -29, NPSR antagonist 13µM*, GLP1R cytotox 2% and TSHR antag -11.
`COc1ccc(CCN2CC(C(=O)NCC(c3ccccc3)N(C)C)CC2=O)cc1OC` (stereo not drawn) gave PTHR1 ag -6%, RXFP1 antagonist -90*, GLP1R cytotox 6% and TSHR antag -2.
`CC1CCN(S(=O)(=O)c2ccc(NC(=O)c3ccco3)cc2)CC1` gave RXFP1 agonist 0%, PTHR1 ag -16%, RXFP1 antagonist -14, GLP1R cytotox -8% and TSHR antag 2.
For O=C(CCC(=O)Nc1ccc(Cl)cc1)N/N=C/c1ccc2c(c1)OCO2 the results were RXFP1 agonist 5%, PTHR1 ag inactive, RXFP1 antagonist -11, GLP1R cytotox -12% and TSHR antag -72*.
O=c1[nH]n2c(=O)c3c([nH]c2c1N=Nc1cccc(Cl)c1)CCCC3 was read as RXFP1 agonist -1%, PTHR1 ag -20%, RXFP1 antagonist 3, NPSR antagonist 10µM*, GLP1R cytotox inconclusive and TSHR antag -12.
`COc1ccc(-n2c(=O)c3ccc(C(=O)NCc4ccc(C)cc4)cc3n(CC(=O)Nc3ccc(F)cc3)c2=O)cc1` gave RXFP1 agonist 32µM*, PTHR1 ag -25% and GLP1R cytotox -4%.
`Cc1ccc(CCNC(=O)c2oc(=O)c3ccccc3c2-c2ccc(C)cc2)cc1` gave RXFP1 agonist -1%, PTHR1 ag inactive and GLP1R cytotox 0%.
COc1cc(/C=C2\C(=O)N(c3ccc(NC(C)=O)cc3)N=C2c2ccccc2)ccc1O was read as RXFP1 agonist -1%, PTHR1 ag 10%, RXFP1 antagonist -1, NPSR antagonist -44%, GLP1R cytotox 2% and TSHR antag 5.
For Cc1ccc(Cl)cc1N1CCN(C(=O)c2ccc(C)c(-n3c(C)nc4cccnc43)c2)CC1 the results were RXFP1 agonist -1%, PTHR1 ag -35%, RXFP1 antagonist -64* and GLP1R cytotox -13%.
For CCOc1c(N2CCOCC2)cnn(C)c1=O the results were RXFP1 antagonist -12.
For c1ccc(N2CCN(c3ncnc4[nH]ncc34)CC2)cc1 the results were RXFP1 agonist 1%, PTHR1 ag -32%, RXFP1 antagonist 0 and GLP1R cytotox 2%.
Screening NC(=O)CCCCC1CCSS1 (stereo not drawn) returned RXFP1 antagonist -101*.
For CCN1C/C(=C/c2cccc([N+](=O)[O-])c2)C(=O)/C(=C/c2cccc([N+](=O)[O-])c2)C1 the results were RXFP1 agonist 0%, PTHR1 ag -41%, RXFP1 antagonist -24, NPSR antagonist 2.5µM*, GLP1R cytotox inconclusive and TSHR antag 1.
Cc1ccc(Sc2c(O)c3ccccc3n(C)c2=O)cc1 was read as RXFP1 agonist inconclusive, PTHR1 ag -66%, RXFP1 antagonist 3, NPSR antagonist -23%, GLP1R cytotox -8% and TSHR antag 9.

Screening data deposited in PubChem BioAssay by National Center for Advancing Translational Sciences (NCATS).
